In PubChem BioAssay (NCATS):
Records with an inconclusive call do not appear. Active and inactive are the calls of the source. Calls come from the whole dose curve; as a rule, active = well fitted inhibition curve with a large enough effect; inconclusive = small, poorly fitted or top-dose-only effect; inactive = no such curve, though single readings can be large or run the other way. Square brackets hold non-standard residues; d marks the D form. Peptide text beside a SMILES is read from it. * marks the point of attachment. pGlu = O=C1CC[C@@H](C(=O)O)N1; Thz = O=C(O)[C@@H]1CSCN1; PhAc = O=C(Cc1ccccc1)*

What follows are compounds tested against Retinaldehyde dehydrogenase 3 (Homo sapiens) (UniProt P47895) (assay: qHTS for Inhibitors of the Aldehyde Dehydrogenase Family (ALDH1A3) Validation screen (AID 2061312; note: nearly all actives have a fitted effect of over 45% in size)). Conditions: ALDH1A3 enzyme inhibition qHTS validation, fluorescence; series mostly up to 84.7 µM; activity change, negative = inhibition: at the top concentration.
% is set by controls: 0 for no effect and ±100 for the full control effect.

| Structure (SMILES) | activity change, negative = inhibition |
| --- | --- |
| C[C@@H]1C(=O)O[C@H]2[C@@H](O)C34[C@H]5C[C@@H](C(C)(C)C)C36[C@@H](OC(=O)[C@@H]6O)O[C@@]4(C(=O)O5)[C@@]12O (stereo not given in full) | 20.5% (inactive) |
| CNC(=O)O[C@H]1COc2ccc(N3CCN(C4COC4)CC3)cc2[C@@H]1NC(=O)c1ccc(F)cc1 | -13.4% (inactive) |
| CC(C)NCC(C(=O)N1CCN(c2ncnc3c2C(C)CC3O)CC1)c1ccc(Cl)cc1 (stereo not given) | 17.4% (inactive) |
| Cc1ccc(N2CCN(CCC3NC(=O)c4ccccc43)CC2)cc1C (stereo not given) | -10.4% (inactive) |
| CCN1CCN(Cc2ccc(NC(=O)c3ccc(C)c(Oc4ncnc5[nH]c(C)cc45)c3)cc2C(F)(F)F)CC1 | 99.2% (inactive) |
| O=c1cc(N2CCOCC2)nc2c3ccccc3ccn12 | 88.4% (inactive) |
| CC(C)(F)CC(NC(c1ccc(-c2ccc(S(C)(=O)=O)cc2)cc1)C(F)(F)F)C(=O)NC1(C#N)CC1 (stereo not given) | -26.6% (inactive) |
| O=C(CNC(=O)c1cccc(C(F)(F)F)c1)N[C@@H]1CCN(Cc2ccc(Cl)cc2)C1 | 25.3% (inactive) |
| C[C@@H](NC(=O)c1cc(C(=O)N[C@@H](Cc2ccccc2)[C@H](O)CNC2CC2)cc(N(C)S(C)(=O)=O)c1)c1ccccc1 | 71.9% (inactive) |
| CCOC(=O)CNC(=O)[C@@H]1CCCN1C(=O)Cc1ccccc1 (PhAc-Pro-Gly-OEt) | -7.65% (inactive) |
| COc1cc(Br)c(Nc2nc(-c3c(C)nc4ncccn34)cs2)c(Br)c1 | -11.1% (inactive) |
| Cc1cc(C)nc(NS(=O)(=O)c2ccc(NC(=S)NC(=O)COc3ccc(Br)cc3Cl)cc2)n1 | 185% (inactive) |
| O=C(COc1ccc2ccccc2c1Br)Nc1cccnc1 | 33.7% (inactive) |
| Nc1nc2c(ncn2[C@@H]2O[C@H](CO)[C@@H](O)[C@H]2O)c(=O)[nH]1 | 25.3% (inactive) |
| N[C@@H](CC(=O)Nc1ccc(Oc2cc(F)c(F)cc2Br)cc1)C(=O)O | 121% (inactive) |
| O=C(NCc1ccc(OC(F)(F)F)cc1)C1c2ccccc2C(=O)N1C1CCOCC1 (stereo not given) | -11.8% (inactive) |
| c1ccc(CN(CC2=NCCN2)c2ccccc2)cc1 | 1.71% (inactive) |
| O=C(N[C@H](Cc1cscn1)C(=O)N[C@@H](CC1CCCCC1)[C@@H](O)[C@@H](O)C1CC1)c1nc2ccccc2[nH]1 | 46.4% (inactive) |
| CN(C)CC(c1ccc(O)cc1)C1(O)CCCCC1 (stereo not given) | 6.81% (inactive) |
| O=C(NCc1ccc(F)cc1)C(=O)c1c[nH]c2ccccc12 | 5.75% (inactive) |

| Structure (SMILES) | activity change, negative = inhibition |
| --- | --- |
| CC(Cc1cc2c(c(C(N)=O)c1)N(CCCO)CC2)NCCOc1ccccc1OCC(F)(F)F (stereo not given) | 159% (inactive) |
| CCn1c2ccccc2c2cc(CNC)ccc21 | 12.7% (inactive) |
| CCN(CC)C(=O)Nc1ccc(OCC(O)CNC(C)(C)C)c(C(C)=O)c1 (stereo not given) | 33.7% (inactive) |
| CC1(C)C(=O)C(C)(C)c2cc(C(=O)Nc3ccc(C(=O)O)cc3)ccc21 | -6.39% (inactive) |
| CC(C)(C)C1CCN(C(=O)n2ncc(C(O)(c3ccccc3)c3ccccc3)n2)CC1 | -6.86% (inactive) |
| N[C@@H](CC(=O)N1CCn2c(nnc2C(F)(F)F)C1)Cc1[nH]nc2c(F)c(F)ccc12 | 20.4% (inactive) |
| Cc1[nH]c2ccccc2c1CC(=O)N[C@@H](Cc1ccccc1)C(=O)N(C)c1ccccc1 | 33.2% (inactive) |
| N[C@@H]1c2cccnc2[C@H](OC(=O)N2CCC(n3c(=O)[nH]c4ncccc43)CC2)CC[C@H]1c1cccc(F)c1F | 185% (inactive) |
| CC(NCCCc1cccc(C(F)(F)F)c1)c1cccc2ccccc12 (stereo not given) | 86.1% [at 42.4 µM] (inactive) |
| CN(C)S(=O)(=O)c1ccc(NC(=S)N2CCC(C(O)(c3ccccc3)c3ccccc3)CC2)cc1 | 112% (inactive) |
| CC(C)[N+]1(C)C2CCC1CC(OC(=O)C(CO)c1ccccc1)C2 (stereo not given) | 43.7% (inactive) |
| CCOc1nc2c(N)ncnc2n1CC | -7.52% (inactive) |
| O=C(O)c1ccccc1NC(=O)N1CCC(c2ccccc2C(F)(F)F)CC1 | 12.8% (inactive) |
| CC1(C)[C@H]2C[C@H](C/C=C\CCCC(=O)O)[C@@H](NC(=O)c3csc4ccc(O)cc34)[C@@H]1C2 | -30.9% (inactive) |
| CCCCc1c(-c2ccc(OC)cc2)[nH]c2nccnc12 | 89.2% (inactive) |
| COc1ccccc1-n1c(SCC(=O)Nc2nc3ccc(C)cc3s2)nc2c(c1=O)SCC2 | -1.14% [at 42.4 µM] (inactive) |
| CC1=C(/C=C/C(C)=C\C=C\C(C)=C/C(=O)O)C(C)(C)CCC1 | -18.4% (inactive) |
| O=C1CC[C@@H](C(=O)N2CSC[C@H]2C(=O)O)N1 ([pGlu]-[Thz]-OH) | -20.6% (inactive) |
| C=CCCN1CCC2(CC1)CN(C(=O)c1c(F)cccc1F)c1ccc(Cl)cc12 | 84.3% (inactive) |
| COc1cc(Nc2nc3c(s2)CCCC3c2ccccc2)ccc1-n1cnc(C)c1 (stereo not given) | 6.59% [at 20.1 µM] (inactive) |
